Assays:
Assay in all cases: PBM binding z-score (relative to random genomic background probes); higher = stronger binding; sequences stand for … in GC…GCGATTGACAGCGTAGAATGAAGG
[1] = tested on: FXR:RXRa (NR concentration 270 nM, RXRa partner concentration 90 nM)
Outline: (§1)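 Each nuclear receptor dimer, without ligand, was incubated for 1 h on custom Agilent 4×180K protein-binding microarrays. Binding was detected with antibodies against each partner (one per run), and scanned fluorescence was regression-normalized. The binding z-scores are referenced to random human genomic background probes.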

[2] = tested on: LXRa:RXRa (NR concentration 270 nM, RXRa partner concentration 90 nM)
Outline: as §1

[3] = tested on: LXRa homodimer (NR concentration 270 nM)
Outline: as §1

[4] = tested on: LXRb:RXRa (NR concentration 270 nM, RXRa partner concentration 90 nM)
Outline: as §1

[5] = tested on: LXRb homodimer (NR concentration 270 nM)
Outline: as §1

[6] = tested on: PPARa:RXRa (NR concentration 270 nM, RXRa partner concentration 90 nM)
Outline: as §1

[7] = tested on: PPARg:RXRa (NR concentration 180 nM, RXRa partner concentration 90 nM)
Outline: as §1

[8] = tested on: PPARg:RXRa 270nM:90nM, anti-RXR (NR concentration 270 nM, RXRa partner concentration 90 nM)
Outline: as §1

[9] = tested on: PPARg:RXRa 30nM:10nM, anti-RXR (NR concentration 30 nM, RXRa partner concentration 10 nM)
Outline: as §1

[10] = tested on: PPARg:RXRa 90nM:30nM, anti-RXR (NR concentration 90 nM, RXRa partner concentration 30 nM)
Outline: as §1

[11] = tested on: PPARg:RXRa DBDmut IVT, anti-RXR (DBD mutation: RXRa K156A/R161A, NR concentration 270 nM, RXRa partner concentration 90 nM)
Outline: as §1

[12] = tested on: PPARg:RXRa IVT, anti-PPARg (NR concentration 270 nM, RXRa partner concentration 90 nM)
Outline: as §1

[13] = tested on: PPARg DBDmut:RXRa IVT, anti-PPARg (DBD mutation: PPARg1 K132A/R137A, NR concentration 270 nM, RXRa partner concentration 90 nM)
Outline: as §1

[14] = tested on: PPARg DBDmut IVT, anti-PPARg (DBD mutation: PPARg1 K132A/R137A, NR concentration 270 nM)
Outline: as §1

[15] = tested on: PPARg homodimer (NR concentration 180 nM)
Outline: as §1

[16] = tested on: PXR:RXRa (NR concentration 270 nM, RXRa partner concentration 90 nM)
Outline: as §1

[17] = tested on: PXR homodimer (NR concentration 270 nM)
Outline: as §1

[18] = tested on: RARa:RXR (NR concentration 270 nM, RXRa partner concentration 90 nM)
Outline: as §1

[19] = tested on: RARa homodimer (NR concentration 270 nM)
Outline: as §1

[20] = tested on: RARb:RXRa (NR concentration 270 nM, RXRa partner concentration 90 nM)
Outline: as §1

Sequence	PBM binding z-score [1]	PBM binding z-score [2]	PBM binding z-score [3]	PBM binding z-score [4]	PBM binding z-score [5]	PBM binding z-score [6]	PBM binding z-score [7]	PBM binding z-score [8]	PBM binding z-score [9]	PBM binding z-score [10]	PBM binding z-score [11]	PBM binding z-score [12]	PBM binding z-score [13]	PBM binding z-score [14]	PBM binding z-score [15]	PBM binding z-score [16]	PBM binding z-score [17]	PBM binding z-score [18]	PBM binding z-score [19]	PBM binding z-score [20]
CCTCGGAGGACAGAAGTTCAGAGCTGTCCGCTTT	-0.0968	0.116	-0.259	-0.479	-0.948	-0.198	-0.643	-0.616	-1.24	-0.788	-0.783	-0.951	-1.61	-1.82	-0.0548	0.556	-0.104	-0.223	-0.677	1.59
TAGCGTAGGTCATGGGCCAGTATACCACGCGAAC	4.78	3.98	0.0742	2.68	-0.458	4.58	3.92	4.08	1.41	2.88	0.846	2.41	-0.196	0.0667	0.862	2.19	-0.726	3.4	-0.444	3.9
GCTACAGGGTCAGCTAGAGGCCAGAGTATGGAAA	4.62	2.54	-0.26	2.36	-0.67	4.6	2.79	2.91	0.541	1.78	1.26	1.75	-0.627	-0.389	1.43	3.1	-0.36	4	-0.208	4.32
GCTAGTTGGTCAGTAAAAGGTCACACGCCGGTCG	3.48	4.98	4.69	4.1	0.629	4.52	3.32	4.66	2.53	4.53	1.06	3.13	-0.186	0.255	3.94	5.06	0.982	6.11	1.93	4.53
CCGACTGGGGTAGAAAGGTTACCATACCATCCGG	0.17	0.786	-0.133	1.06	-1.02	2.58	2.04	3.63	1.08	3.32	0.466	1.2	-1.23	-0.59	1.69	1.32	-0.0597	2.45	0.375	1.72
CCTACTGGGCCAAAGGTCATGGATTCCAATGCTC	5.14	5.37	2.61	5.06	0.296	6.56	12	9.45	10.3	10.5	5.34	6.68	-0.19	-0.578	2.93	5.44	0.496	6.58	0.489	4.92
AGTCAATGTTCATCTAGGTAACGTAAGATATGCT	-0.0895	-0.35	-0.229	-0.0742	-0.311	0.296	0.881	-0.0872	-0.0799	-0.00272	0.56	1.85	1.15	0.949	-0.656	-0.196	0.00127	-0.13	0.181	0.152
GGAACGAGGGCATTCGAGTTGATCGCATGGCGAT	1.56	1.88	-0.524	0.182	-1	1.17	0.585	0.552	-0.63	0.176	3.31	1.97	-0.808	-0.537	-0.069	3.96	1.47	0.882	-1.16	1.68
TCTCTGAGGACACGAAAGGTCAGAGCTCGACATC	3.12	3.53	3.1	2.98	0.245	3.53	1.56	2.9	2.68	2.75	1.67	2.12	0.453	1.37	2.33	4.09	0.562	4.33	0.907	4.2
TTAGCAAGGTGAAAGGTCGTTGATGCACGCCTTG	3.42	2.78	-0.037	2.47	-0.713	5.24	8.3	7.95	8.33	9.55	2.15	4.63	0.373	-0.113	1.42	3.85	0.158	5.72	-0.524	2.98
ATCTCTTGGTAAAAGTTCAGTGAATCCCGAGGAT	0.493	1.23	1.42	0.868	1.09	1.58	1.87	4.15	1.88	3.88	-0.122	0.894	0.627	0.652	1.46	1.83	1.58	1.1	1.12	2.37
GCTAGTTGGTCAGTAAAAGGGCACACACCGGTCG	0.16	0.257	0.266	0.266	-0.104	0.841	0.709	1.04	0.0544	0.502	0.062	0.821	0.0138	-0.25	1.05	0.368	0.0129	0.889	0.252	1.72
GCTTGTAGATCAAGGTTAAGATAGACTAAGCTAA	0.296	1.56	-0.0877	0.529	-0.803	1.66	1.17	2.1	0.465	1.81	1.44	1.14	0.0148	-0.396	0.519	0.536	0.00293	0.825	-0.522	0.938
CCTGCTAGGTCATCGTCAGCTAATCTACAGTATG	3.85	2.89	0.112	1.87	-0.413	3.5	2.06	2.75	0.439	1.47	4.49	3.59	-0.277	-0.677	0.929	1.45	-0.29	2.39	-0.471	4.03

From the supplement of paper PMC6555819
